Sampled rows, rich in hits. Any-hit rate of the full collection: about 7.5%.
VACV mCherry inh: qHTS for Stage-Specific Inhibitors of Vaccinia Orthopoxvirus: mCherry Reporter Primary qHTS; Potency, µM (doses to about 36.5 µM), most hits filed as inhibitors; Vaccinia virus mCherry reporter infection, fluorescence; 0.63% of 310,000 active; calls by dose curve; tested in A549 cells; note: nearly all actives have a fitted effect of over 35% in size
Giardia FBPA inh-1: qHTS Assay for Inhibitors of Fructose-1,6-bisphosphate Aldolase from Giardia Lamblia; 0.71% of 290,000 active; purified Giardia FBPA; Potency, µM (titrated, usually from 59.6 µM), actives largely listed as inhibitors; A8B2U2; AID 2451, 2010; note: nearly all actives have a fitted effect of over 55% in size
Target sequence (A8B2U2 whole entry, looked up): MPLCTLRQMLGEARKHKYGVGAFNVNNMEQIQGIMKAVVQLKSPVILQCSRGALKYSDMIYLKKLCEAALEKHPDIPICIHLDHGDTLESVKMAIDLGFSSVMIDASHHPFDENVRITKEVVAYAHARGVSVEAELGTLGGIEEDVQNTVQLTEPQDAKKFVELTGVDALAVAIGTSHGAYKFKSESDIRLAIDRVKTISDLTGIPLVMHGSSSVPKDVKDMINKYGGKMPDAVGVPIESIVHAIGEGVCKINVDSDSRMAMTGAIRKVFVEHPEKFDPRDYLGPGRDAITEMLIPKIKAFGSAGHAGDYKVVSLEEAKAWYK
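40 nM FBPA preincubated 10 min at RT with compound (up to 57.5 uM final), then substrate plus GAPDH/TPI/NAD/arsenate coupling and diaphorase/resazurin added. Fluorescence read after 20 min at RT, 525/598 nm.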
Vaccinia Venus: qHTS for Stage-Specific Inhibitors of Vaccinia Orthopoxvirus: Venus Reporter Primary qHTS; Vaccinia virus Venus reporter expression, fluorescence; Potency, µM (top dose mostly 36.5 µM), actives largely listed as inhibitors; 0.46% of 330,000 active; AID 720580, 2013; calls by dose curve; tested in A549 cells; note: nearly all actives have a fitted effect of over 30% in size
HCMV inh: qHTS Assay for inhibitors of the human cytomegalovirus (HCMV). HFF cells, HCMV-luciferase reporter, 72 h; active compounds read low. activity change, negative = inhibition, % at 57.5 µM. 4.5% of 410,000 active. AID 1259415, 2018; in the data active = activity change below about -60%; inconclusive = no clear call, values can overlap the other calls; inactive = above about -39%
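Steps: HFFs plated, 16 h 37C; compounds added; HCMV-luciferase added to MOI 1 PFU/cell; 72 h 37C; OneGlo reagent, 5 min room temperature; luminescence read, normalized to controls.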
FMDV antiviral: High Throughput Screening for Foot and Mouth Disease Virus Antivirals; FMDV antiviral cell-based qHTS; Potency, µM (highest dose often 57.9 µM), usual class: inhibitors; 1.2% of 410,000 active; AID 1159524, 2015; calls by dose curve; tested in HEK293T cells; note: read-out not given here; nearly all actives have a fitted effect of over 45% in size
HCV inhibitor: qHTS Assay for Inhibitors of Hepatitis C Virus (HCV); 3.4% of 340,000 active; Potency, µM (titrated, usually from 41.8 µM), usual class: inhibitors; Huh7.5.1 HCVcc-Cre infection, luciferase reporter, 44 h
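Cells (1,000/well) were plated 4 h before compound, then infected with HCVcc-Cre virus (~0.5 moi). After 44 h further culture, infection was read as luciferase luminescence following a 15 min substrate incubation at room temperature.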
Giardia growth: qHTS Assay for Inhibitors of Fructose-1,6-bisphosphate Aldolase from Giardia Lamblia: Giardia lamblia growth inhibition | shares compounds with Giardia FBPA inh-1 | Giardia lamblia trophozoite growth inhibition | Potency, µM (highest dose often 57.5 µM), usual class: inhibitors | 5% of 1,500 active | AID 2785, 2010;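 note: trophozoites exposed to compound for 48 h at 37 °C; nearly all actives have a fitted effect of over 70% in size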
Mammalian tox: qHTS Assay for Inhibitors of Fructose-1,6-bisphosphate Aldolase from Giardia Lamblia: Mammalian cellular toxicity; shares compounds with Giardia FBPA inh-1; mammalian cell viability counter-screen, qHTS; Potency, µM (doses to about 57.5 µM), most hits filed as inhibitors; 4% of 1,500 active;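 note: Chinese hamster ovary cells used as mammalian cytotoxicity surrogate; viability measured as cellular ATP by luminescence; compound exposure lasted 48 h before reading; nearly all actives have a fitted effect of over 60% in size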
Giardia FBPA inh-2: qHTS Assay for Inhibitors of Fructose-1,6-bisphosphate Aldolase from Giardia Lamblia: Primary screen confirmation; 5% of 1,500 active; purified Giardia aldolase enzyme activity, qHTS; AID 2787, 2010; Potency, µM (top dose mostly 57.5 µM), hits mostly inhibitors; shares compounds with Giardia FBPA inh-1; note: nearly all actives have a fitted effect of over 45% in size
Rabbit aldolase: qHTS Assay for Inhibitors of Fructose-1,6-bisphosphate Aldolase from Giardia Lamblia: Rabbit FBPA Selectivity; shares compounds with Giardia FBPA inh-1; Rabbit muscle FBPA enzyme inhibition, selectivity counter-screen; Potency, µM (doses to about 57.5 µM), most hits filed as inhibitors; 4% of 1,500 active; note: nearly all actives have a fitted effect of over 60% in size
Target sequence (P00883 whole entry, looked up): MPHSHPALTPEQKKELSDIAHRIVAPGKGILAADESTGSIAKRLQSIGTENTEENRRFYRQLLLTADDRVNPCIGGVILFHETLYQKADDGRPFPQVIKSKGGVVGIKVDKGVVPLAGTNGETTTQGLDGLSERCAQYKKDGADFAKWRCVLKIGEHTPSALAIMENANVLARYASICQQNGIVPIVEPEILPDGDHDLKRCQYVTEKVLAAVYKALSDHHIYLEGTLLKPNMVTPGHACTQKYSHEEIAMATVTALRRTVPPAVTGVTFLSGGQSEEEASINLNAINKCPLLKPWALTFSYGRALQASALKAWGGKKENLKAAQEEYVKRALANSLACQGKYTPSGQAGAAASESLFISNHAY
GAPDH coupling: qHTS Assay for Inhibitors of Fructose-1,6-bisphosphate Aldolase from Giardia Lamblia: Coupling assay counterscreen confirmation | shares compounds with Giardia FBPA inh-1 | GAPDH coupling enzyme counterscreen, biochemical, qHTS | Potency, µM (series often up to 57.5 µM), usual class: inhibitors | 6% of 1,500 active | AID 2795, 2010; note: nearly all actives have a fitted effect of over 55% in size
Numbers stand for hits; - = inactive; ? = inconclusive; . = no result shown; [ ] = dose if it differs, or a comment. Unless noted, calls come from the whole dose curve; as a rule, active = well fitted curve in the direction sought with a large enough effect; inconclusive = small, poorly fitted or top-dose-only effect, or another doubt; inactive = no such curve, though single readings can be large; an effect the other way counts as inactive or inconclusive.

SMILES | VACV mCherry inh | Giardia FBPA inh-1 | Vaccinia Venus | HCMV inh | FMDV antiviral | HCV inhibitor | Giardia growth | Mammalian tox | Giardia FBPA inh-2 | Rabbit aldolase | GAPDH coupling
CCOC(=O)Cc1c[nH]c(=S)[nH]c1=O | - | 18µM | - | - | - | - | -[10.4 µM] | - | - | - | -
CCOC(=O)c1ccc(N=Nc2c(C)[nH]n(-c3ccccc3)c2=O)cc1 | . | 10µM | . | - | - | - | ? | - | - | - | -
CC1=CC2C(C3C=CC2(C)C(=O)C3(C)O)C(C)(O)C1=O (centres undefined) | - | . | - | - | - | - | . | . | . | . | .
O=C(N/N=C/c1ccc(O)c(O)c1O)/C(=C/c1ccc([N+](=O)[O-])cc1)NC(=O)c1ccccc1 | - | 6.3µM | - | - | - | 6.3µM | ? | - | ? | ? | ?
COc1cccc(N=Nc2c(C)[nH]n(-c3ccccc3)c2=O)c1 | . | 3.5µM | . | - | - | ? | - | - | - | - | -
COc1ccc2c(c1)C(n1c(C)ccc1C)C(=O)N2Cc1ccc(Cl)nc1 (centres undefined) | . | . | . | - | . | . | . | . | . | . | .
C/C(CCc1ccc2c(c1)OCO2)=N\NC(=S)NC(C)C | . | - | . | - | - | - | . | . | . | . | .
Cc1ccccc1S(=O)(=O)Cc1ccc(C(=O)NCCCN2CCCC(C)C2)o1 (centres undefined) | . | - | . | - | - | - | . | . | . | . | .
Cc1ccccc1NNC(=O)C(=O)NNc1ccccc1C | . | 16µM | . | - | - | - | ? | - | - | - | -
NNC(=S)NCc1ccco1 | - | 18µM | - | - | - | - | -[10.4 µM] | - | - | - | -
CCc1ccc(C(=O)C[n+]2cccc3cc(OC)ccc32)cc1 | . | - | . | - | - | ? | . | . | . | . | .
Cc1ccc2c(c1)c(=O)c(S(=O)(=O)c1ccc(F)cc1)cn2CC(=O)Nc1ccc2c(c1)OCO2 | - | . | - | - | - | . | . | . | . | . | .
Fc1ccc(-n2c(=S)[nH]c3cccnc32)cc1 | - | 18µM | - | - | - | - | - | - | - | - | -
CCOC(=O)c1c(O)c(O)c(C(=O)OCC)n1-c1ccccc1 | - | 20µM | - | - | - | - | - | - | - | - | -
NCCc1ccccc1 | - | . | - | - | - | - | . | . | . | . | .
O=C(Nc1ccc(Cl)c([N+](=O)[O-])c1)Nc1nc2ccccc2s1 | . | - | . | . | . | . | . | . | . | . | .
CC1=C(/C=C/C(C)=C/C=C/C(C)=C/C(=O)O)C(C)(C)CCC1O (centres undefined) | - | . | - | . | - | . | . | . | . | . | .
Cc1cc(Cl)ccc1N=c1ssnc1Cl | -[1.46 µM] | 16µM | ? | - | ? | - | - | - | - | - | -
O=C(CNCc1cccnc1)Nc1cc(C(F)(F)F)ccc1N1CCOCC1 | . | 7.9µM | . | - | - | - | ? | - | - | - | -
Cc1ccccc1OCC(=O)NNC(=O)C1CCN(c2ncnc3sc(C)c(C)c23)CC1 | - | . | - | - | ? | ? | . | . | . | . | .
CCOc1ccc(-n2c(O)c(N=Nc3c(C)n(C)n(-c4ccccc4)c3=O)c(=O)[nH]c2=O)cc1 | -[7.34 µM] | 16µM | -[7.34 µM] | - | - | - | ? | - | - | - | -
COc1ccc(N(CC(O)Cn2c(C)nc3ccccc32)S(=O)(=O)c2ccc(C)cc2)cc1 (centres undefined) | - | - | - | - | - | - | . | . | . | . | .
Cc1csc(NC(=S)NC(=O)c2ccccc2)n1 | - | 7.9µM | - | - | - | ? | ? | 50µM | - | - | -
CCSC1=N/C(=C\c2ccc(-c3ccccc3[N+](=O)[O-])o2)C(=O)S1 | - | ? | - | - | - | - | - | - | - | - | -
Nn1c(SCC(=O)Nc2cccc(C(F)(F)F)c2)nncc1=O | - | 25µM | - | - | - | - | -[10.4 µM] | - | - | - | -
SMILES | VACV mCherry inh | Giardia FBPA inh-1 | Vaccinia Venus | HCMV inh | FMDV antiviral | HCV inhibitor | Giardia growth | Mammalian tox | Giardia FBPA inh-2 | Rabbit aldolase | GAPDH coupling
CN(C)CCNC(C(=O)Nc1cccc(C(F)(F)F)c1)c1ccccc1 (centres undefined) | - | 18µM | - | - | - | - | - | - | - | - | -
COc1cc(OC)c(NC2=CC(=O)C(=O)c3ccccc32)cc1Cl | 0.89µM | ? | 3.2µM | -82 | ? | 5µM | 22µM | 21µM | 12µM | 13µM | 15µM
Cc1ccccc1NC(=S)NNC(=O)c1ccco1 | - | 7.9µM | - | - | - | - | ? | - | - | - | -
COc1ccc(OCCn2nnc3sc4c(c3c2=O)CCC(C(C)(C)C)C4)cc1 (centres undefined) | - | . | - | - | - | . | . | . | . | . | .
CCOc1ccc(NC(=O)CN(C)C(=O)c2cc3c(s2)CCC3)cc1OCC | - | . | - | - | - | . | . | . | . | . | .
O=C(NC(=S)Nc1cccnc1)c1ccccc1 | - | 13µM | - | - | - | ? | - | - | - | - | -
COC(=O)c1cc(OC)c(OC)cc1NC(=S)NC(=O)c1ccco1 | . | 13µM | . | - | ? | - | - | - | - | - | -
O=C(CSc1ccccc1)NNC(=O)c1ccncc1 | - | . | - | - | - | - | . | . | . | . | .
CCN(CC)CC(=O)N1c2ccccc2Oc2c(c(=O)n(C)c(=O)n2C)C1c1cccc([N+](=O)[O-])c1 (centres undefined) | - | - | - | - | - | - | . | . | . | . | .
Cc1csc(CN(C)C(=O)c2sc3ncnc(NCC4CCCO4)c3c2C)n1 (centres undefined) | - | . | - | . | - | . | . | . | . | . | .
CCOc1ccc(C(=O)NNC(=O)CN2C(=O)C3CC=CCC3C2=O)cc1OC (centres undefined) | . | . | . | - | - | - | . | . | . | . | .
S=C(NCc1ccccc1)Nc1nccs1 | - | 13µM | - | - | - | - | - | - | - | - | -
COc1ccc(-c2nc(SCC(=O)NC3CCCC3)c(-c3ccccc3)[nH]2)cc1OC | - | . | - | - | - | . | . | . | . | . | .
N#Cc1ccsc1NC(=O)c1ccccn1 | . | 20µM | . | - | - | - | 10µM | - | - | - | -
CC(=O)NCCc1ccc(C(=O)CSc2nnc(C3CC3)n2C2CC2)cc1 | . | . | . | - | - | - | . | . | . | . | .
Oc1ccc(C(=S)N2CCN(Cc3ccccc3)CC2)cc1 | . | 18µM | . | - | - | - | - | - | - | - | -
CCCCc1nc2cc(C(=O)NC3CCOC(C)(C)C3)ccc2o1 (centres undefined) | . | . | . | - | - | - | . | . | . | . | .

Screens as filed in PubChem BioAssay.
